For 36 compounds, Potency, max response and outcome results are on record in PubChem BioAssay (NCATS).

Several values for one entry are separate records, joined by “and”; a condition that tells them apart may be missing. Equal entries are not always repeated. Records with an inconclusive call do not appear. Values without a mark were called inactive. Activity calls are given as the source filed them. Calls come from the whole dose curve; as a rule, active = well fitted inhibition curve with a large enough effect; inconclusive = small, poorly fitted or top-dose-only effect; inactive = flat fitted curve, though single readings scatter.
% is set by controls: 0 for no effect and ±100 for the full control effect; potency is the fitted concentration of half-maximal effect.

For one test, the system named is KB-3-1. Kind of test: Cytotoxic Profiling of Annotated Libraries Using Quantitative High-Throughput Screening (AID 1296008). Note: nearly all actives have a fitted effect of over 60% in size. The settings on record: Five cell lines viability, CellTiter-Glo ATP luminescence, 48-72 h; max response: stronger effect = lower value. The method in brief: (§1)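 Compounds were pin-transferred onto cells and incubated 48 or 72 hr at 37 degree Celsius, 95% humidity. CellTiter-Glo was added, plates sat 10 min at room temperature, then ATP-coupled luminescence was imaged as the viability read-out.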
A general note: In ATP-based viability assays light output follows the ATP content of the culture.
`CC(=Cc1csc(C)n1)[C@@H]1C[C@H]2O[C@]2(C)CCC[C@H](C)[C@@H](O)[C@@H](C)C(=O)C(C)(C)[C@@H](O)CC(=O)O1`: the Potency was 0.1 nM (active).

For the compound `O=C(Nc1ccncc1)C(=O)c1cn(Cc2ccc(Cl)cc2)c2ccccc12`, the Potency was 46.9 nM (active). Consider `NC1=NC(=O)N2CC12` (stereo unspecified), for which the max response is 6.64%.

Consider `c1ccc2c(CN3CCNCC3)cccc2c1`, for which the outcome was inactive. `CCCC[N+]1(C)[C@H]2CC(OC(=O)[C@H](CO)c3ccccc3)C[C@H]1[C@H]1O[C@H]12` (stereo partly specified): the max response was -2.74%. Turning to `CCOCCOC(C)=O`, the max response is -19.2%. `C#CC1(O)CCC2C3CCC4=CC(=O)CCC4(C)C3CCC21C` (stereo unspecified): the max response is -11.2%. `COC(C)(C)CCCC(C)C/C=C/C(C)=C/C(=O)OC(C)C` (stereo unspecified): the max response was 3.28%. On the same count and under the same terms, in the case of `NC1CC1c1ccccc1` (stereo unspecified) it was 5.36%; in that of `O=C1C=CC[C@@H]2[C@H]3CCCN4CCC[C@@H](CN12)[C@@H]34`, 5.89%.

Regarding `O=C(O)COc1ccccc1`, the max response was -13.1%. As for `Cc1[nH]nc2ccc(-c3cncc(OC[C@@H](N)Cc4c[nH]c5ccccc45)c3)cc12`, the Potency is 146 nM (active).

As for `C[C@]12CCC(=O)C(O)=C1CC[C@@H]1[C@H]3CCC(=O)[C@@]3(C)CC[C@@H]12`, the max response was 3.15%. Still for that read-out and setting: in the case of `O=[N+]([O-])/N=C1\NCCN1Cc1ccc(Cl)nc1` it was 6.99% and -6.61%; in that of `O=C(N[C@@H](COc1ccc2[nH]c(=O)[nH]c2c1)c1ccccc1)c1cccn(Cc2ccc(F)c(F)c2)c1=O`, -0.47%; in that of `C[C@]12Cc3cn[nH]c3C[C@@H]1CC[C@@H]1[C@H]2CC[C@@]2(C)[C@H]1CC[C@]2(C)O`, -0.691%. The same measure, in the same setting: in the case of `Nc1c(Cl)c(Cl)c(Cl)c(Cl)c1Cl` it was -13%.

For a further test, the system named is NIH3T3. The test is described as above. Particulars: Five cell lines viability, CellTiter-Glo ATP luminescence, 48-72 h; max response: stronger effect = lower value. In a few lines:
as §1
In the case of `CCCCCCCCCCCCCCCC[N+](C)(C)C`, the Potency was 21.1 µM (active). As for `C=C[C@@H]1CN2CCC1C[C@@H]2[C@@H](O)c1ccnc2ccccc12` (stereo partly specified), the max response is -16.7%. As for `O=c1cccc2n1CC1CNC[C@H]2C1`, the max response was -3.34%. Regarding `CCC(=O)O[C@@H]1C=C2CCC3C(CCC4(C)C3CC[C@@H]4OC(=O)CC)C2CC1` (stereo partly specified), the compound was called inactive. For the compound `COc1ccc(N(C(=O)Oc2c(C)cccc2C)c2ccnc(Nc3ccc(N4CCN(C)CC4)cc3)n2)c(OC)c1`, the Potency is 18.7 µM (active). Take `CCNC(=O)C[C@@H]1N=C(c2ccc(Cl)cc2)c2cc(OC)ccc2-n2c(C)nnc21`: the Potency was 1.84 µM (active). As for `CC(C)NCC(O)c1ccc([N+](=O)[O-])cc1` (stereo unspecified), the max response is -0.143%. Still for that read-out and setting: in the case of `C[C@@H]1CC[C@H]2[C@@H](C)C(=O)O[C@@H]3O[C@@]4(C)CC[C@H]1[C@]32OO4` it was -12.8%; in that of `CN[C@@H](C)[C@H](O)c1ccccc1`, -5.73%. As for `O=C1CCC[C@@H]2[C@H]3CCCN4CCC[C@@H](CN12)[C@@H]34`, the call was inactive. On to `C=CC(=O)NCNC(=O)C=C`, for which the max response is -14.2%. With `CC(C)(O)C(=O)Nc1ccc([N+](=O)[O-])c(C(F)(F)F)c1`, the call was inactive.

For the compound `Cc1ccc(Cl)c(O)c1`, the outcome was inactive. On the same count and under the same terms, in the case of `CC1=C(C(=O)O)N2C(=O)[C@@H](N)[C@H]2SC1` it was “inactive”.

Consider `CC(C)[C@]12O[C@@H]1[C@@H]1O[C@]13[C@]1(O[C@H]1C[C@@H]1C4=C(CC[C@@]13C)C(=O)OC4)[C@H]2O`, for which the max response was -117%.

On to `COc1cc2cc(c1Cl)N(C)C(=O)C[C@H](OC(=O)C(C)C)[C@]1(C)O[C@H]1[C@H](C)[C@@H]1C[C@@](O)(NC(=O)O1)[C@H](OC)C=CC=C(C)C2`, for which the max response was -88.8%. For `O=S(=O)(O)C(F)(F)C(F)(F)C(F)(F)C(F)(F)F`, the outcome was inactive. Same read-out and setting: in the case of `CC(C)(C)c1cc(C=C(C#N)C#N)cc(Br)c1O` it was “inactive”. On to `CC(=Cc1csc(C)n1)[C@@H]1C[C@H]2O[C@]2(C)CCC[C@H](C)[C@@H](O)[C@@H](C)C(=O)C(C)(C)[C@@H](O)CC(=O)O1`, for which the max response is -85.8%. In the case of `O=C(Nc1ccncc1)C(=O)c1cn(Cc2ccc(Cl)cc2)c2ccccc12`, the Potency is 0.0526 µM (active).

In the case of `C[C@]12CC[C@@H]3[C@@H](CCC4=CC(=O)CC[C@@H]43)[C@@H]1CC[C@@H]2OC(=O)CCc1ccccc1`, the max response is -6.38%.

On to `NC1=NC(=O)N2CC12` (stereo unspecified), for which the compound was classed as inactive. Turning to `c1ccc2c(CN3CCNCC3)cccc2c1`, the max response was 4.9%. Take `CCCC[N+]1(C)[C@H]2CC(OC(=O)[C@H](CO)c3ccccc3)C[C@H]1[C@H]1O[C@H]12` (stereo partly specified): the max response is -3.27%.
